# HT1080NT lethal: qHTS for induction of synthetic lethality in tumor cells producing 2HG: qHTS for the HT-1080-NT fibrosarcoma cell line | HT-1080-NT fibrosarcoma viability, CellTiter-Glo ATP luminescence, 48 h | Potency, µM (doses to about 46.1 µM), inactives show top-dose activity, negative = less viability, actives largely listed as cytotoxic | 360,000 tested, 1.6% active;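 also: NT is the 2HG producing partner of a matched IDH1 knockdown line; potency is read from the fitted curve at half-maximal effect; 0% = DMSO-treated cells and -100% = media-only wells without cells; nearly all actives have a fitted effect of over 55% in size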
#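 Compounds were tested in concentration-response format on HT-1080-NT cells for 48 hours at 37 degrees C. Cell viability came from CellTiter-Glo luminescence; curves were classified by r2, response magnitude and activity.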
# ELG1 repair inh: qHTS screen for small molecules that inhibit ELG1-dependent DNA repair in human embryonic kidney (HEK293T) cells expressing luciferase-tagged ELG1; HEK293T ELG1-luciferase reporter, luminescence, 16 h; DNA damage induced by 5-fluorouridine; Potency, µM (series often up to 46.1 µM), inactives show at the highest dose activity change, negative = inhibition, most hits filed as inhibitors; 330,000 tested, 2.3% active; AID 504467, 2011; also: potency is read from the fitted curve at half-maximal effect; nearly all actives have a fitted effect of over 55% in size
#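 Cells (2,000 per well) received 5-fluorouridine plus test compound or DMSO and were incubated 16 hr at 37 °C, 5% CO2. Luciferase activity was read by luminescence 30 min after ONE-Glo addition; signal suppression marked inhibition of damage-induced ELG1 function.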
# IL-1B inflam inh: qHTS for Inhibitors of Inflammasome Signaling: IL-1-beta AlphaLISA Primary Screen | THP-1 LPS/ATP IL-1B secretion, AlphaLISA, 16 h; stronger effect = lower value | activity change, % at 57.5 µM | 360,000 tested, 4.7% active; in the data active = activity change below about -50%; inconclusive = mostly about -30% to -49%
#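 Secreted IL-1B measured by AlphaLISA bead assay after 16 h compound exposure of THP-1 cells; compounds (final up to 57.5 uM) added 1 h before LPS (250 ng/mL) and ATP (1.25 mM) stimulation; lower signal means less secretion.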
# HT1080 IDH1KD tx: qHTS for induction of synthetic lethality in tumor cells producing 2HG: qHTS for the HT-1080-IDH1KD cell line; Potency, µM (titrated, usually from 46.1 µM), for inactives: top-dose activity, negative = toxicity, usual class: cytotoxic; 360,000 tested, 2% active; AID 686971, 2013; HT-1080 IDH1 knockdown viability, ATP luminescence, 48 h;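 also: potency is read from the fitted curve at half-maximal effect; 0% = DMSO wells and -100% = cell-free medium wells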
#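 Knockdown cells (IDH1KD HT-1080) received compounds 2 h after plating at 750 cells/well and were kept 48 h at 37 °C in 5% FBS RPMI. A CellTiter-Glo luminescence read gave % activity for curve fitting.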
# TDP1 cell CPT: qHTS for Inhibitors of human tyrosyl-DNA phosphodiesterase 1 (TDP1): qHTS in cells in presence of CPT | Potency, µM (highest dose often 46.2 µM), for the others: at the highest dose activity change, negative = growth inhibition, most hits filed as inhibitors | chicken DT40 Tdp1-/-;hTDP1 cells + 20 nM CPT, ATP luminescence, 48 h | 420,000 tested, 12% active; also: potency is read from the fitted curve at half-maximal effect; nearly all actives have a fitted effect of over 55% in size
#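 Chicken DT40 Tdp1-/- cells complemented with human TDP1, 400 cells/well, exposed to compounds plus 20 nM camptothecin for at least 48 h at 37 C; viability read as ATP content by CellTiter-Glo luminescence.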
# DT40 TDP1 no CPT: qHTS for Inhibitors of human tyrosyl-DNA phosphodiesterase 1 (TDP1): qHTS in cells in absence of CPT | DT40 Tdp1-/- hTDP1 cells, no CPT, ATP luminescence, 48 h | Potency, µM (titrated, usually from 46.2 µM), inactives show at the top dose activity change, negative = growth inhibition, hits mostly inhibitors | 420,000 tested, 15% active | AID 686978, 2013; also: potency is read from the fitted curve at half-maximal effect; nearly all actives have a fitted effect of over 55% in size
#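 Growth kinetics read by CellTiter-Glo luminescence after ≥48 hr at 37 °C. Cells: DT40 Tdp1-/- stably carrying human TDP1, 400 per well, compound exposure in the absence of CPT (DMSO vehicle).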
# Active calls of the source: *; ? = inconclusive; / = not tested or not shown; [ ] = dose if it differs, or a comment. The list is not random: actives were taken first. Their share in the collection is about 19%. Unless noted, calls follow the shape of the dose curve; as a rule, active = well fitted curve in the direction sought with a large enough effect; inconclusive = small, poorly fitted or top-dose-only effect, or another doubt; inactive = no such curve, though single readings can be large; an effect the other way counts as inactive or inconclusive. Unless noted, % is scaled to controls: 0 for no effect and ±100 for the full control effect.
SMILES,HT1080NT lethal,ELG1 repair inh,IL-1B inflam inh,HT1080 IDH1KD tx,TDP1 cell CPT,DT40 TDP1 no CPT
COc1ccc(Nc2ncnc3onc(-c4ccc(Cl)cc4)c23)cc1Cl,/,/,/,/,18µM*,16µM*
CC(=O)c1c(C)[nH]c(C(=O)Nc2ccc(N3CCCCCC3)cc2)c1C,-11%,/,3,-15%,?,?
CCCC(C(=O)NCCC(C)C)N(Cc1ccccc1)C(=O)c1snc(C(N)=O)c1N (stereo not given),-18%,?,-22,0%,18µM*,?
COc1ccccc1C1NC(=O)NC(C)=C1C(=O)OCc1ccccc1 (stereo not given),-10%,-2%,-16,-10%,-19%,?
Cc1ccc(NC(=O)c2cc3ccccc3oc2=N)cc1,6%,?,12,12%,-5%,?
CNC(=O)C[C@@H](N)C(=O)N[C@@H](C(=O)N[C@@H]1C(=O)N2[C@@H]1SC(C)(C)[C@@H]2C(=O)O)c1ccc(O)cc1,/,/,/,/,16%,-8%
Cn1c(NC(=O)c2cccc(Cn3cc(Cl)cn3)c2)nc2ccccc21,-7%,?,-13,-23%,?,?
COc1ccc(OC(=O)c2nc(SCc3ccccc3C)ncc2Cl)cc1,/,/,/,/,-17%,-21%
CCn1c(=O)c2sccc2n(Cc2ccccc2)c1=O,-4%,-12%,9,-7%,-9%,-3%
CCCc1cc(=O)[nH]c2nnc(SCC(=O)NC3CCCCC3)n12,10%,-5%,1,4%,1%,-5%
CC1(C)CC(=O)C=C(c2ccc(-c3cccc(C(N)=O)c3)cc2)C1=O,-1%,/,-8,-5%,?,?
CCn1c(NCc2c[nH]c3ccccc23)nc2ccccc21,?,/,?,-29%,?,?
CN1CCN(c2ccc(NC(=S)NC(=O)c3cccc4c(Br)cccc34)cc2)CC1,-23%,-13%,-17,-6%,21µM*,18µM*
Cc1cccc(N2CCN(CCCNc3ncnc4onc(-c5ccc(Cl)cc5)c34)CC2C)c1 (stereo not given),/,/,/,/,?,21µM*
O=C(COC(=O)/C=C/c1ccccc1)NCc1ccco1,-5%,/,38,3%,-1%,-8%
CCOC(=O)Cc1csc(NC(=O)c2ccc(N3CCOCC3)cc2[N+](=O)[O-])n1,-1%[9.24 µM],?,-22,-1%,23µM*,?
COc1ccc2nc(C)c3c(c2c1)OC(C(C)(Cl)Br)C3 (stereo not given),-17%,?,-13,-5%,?,18µM*
Cc1nc(-c2ccc(S(=O)(=O)Nc3ccc(C#N)cc3)cc2)co1,/,/,/,/,-16%,?
COc1ccc(C(=O)NC(=S)Nc2ccccc2N2CCOCC2)cc1Br,5%,?,-22,5%,?,18µM*
Cc1ccccc1C(=O)NNC(=S)Nc1cccc(C(F)(F)F)c1,?,?,-2,?,?,23µM*
C=C1C(=O)O[C@H]2[C@H]1CC/C(C)=C\CC[C@@]1(C)O[C@@H]21,/,/,/,/,2.4µM*,2.7µM*
CCOC(=O)c1ccccc1NC(=O)Cc1c(C(=O)O)c(C)cn1C,/,/,/,/,-7%,-12%
Cc1cc(C)n(-c2nc(Nc3ccccc3C(F)(F)F)nc(-n3nc(C)cc3C)n2)n1,9.2µM*,13µM*,-54*,?,16µM*,15µM*
COc1c(C)cc(C(=O)C2CCCN(S(=O)(=O)N(C)C)C2)cc1C (stereo not given),-16%,0%,3,-2%,?,13µM*
Cc1ccc(-c2nnc(NCc3nc4ccccc4[nH]3)c3ccccc23)cc1S(=O)(=O)N(C)C,-11%,10µM*,-3,-15%,10µM*,23µM*
SMILES,HT1080NT lethal,ELG1 repair inh,IL-1B inflam inh,HT1080 IDH1KD tx,TDP1 cell CPT,DT40 TDP1 no CPT
Cc1ccc(S(=O)(=O)N2CCSCCSCCSCCSCC2)cc1,11%,/,-7,6%,-9%,?
COc1cc(-c2cc(NC=O)c3ncc(-c4ccc(C(C)=O)cc4)n3c2)cc(OC)c1OC,?,/,-59*,?,10µM*,7.3µM*
CC/C(=N\Nc1ccc([N+](=O)[O-])cc1[N+](=O)[O-])c1ccc(O)cc1,?,?,-6,-10%,?,?
C/C(=N\NC(N)=O)C1CC(Cc2ccccc2)C(=O)O1 (stereo not given),24%,0%,0,-1%,2%,7%
CC[C@H](C)[C@@H](C(=O)NCCCCCCCCCCC(=O)N1CCN(C(=O)OC(C)(C)C)CC1)n1cc(CCCCCNC(=O)OC(C)(C)C)nn1,-11%,?,35,-8%,4.6µM*,5.8µM*
COc1ccc(CCC(=O)Nc2ccc(OC)c(S(=O)(=O)N3CCCCC3)c2)cc1OC,3%,?,0,-21%,21µM*,?
CN(C(=O)COC(=O)/C=C/c1cccc([N+](=O)[O-])c1)C1CCS(=O)(=O)C1 (stereo not given),23µM*,13µM*,-9,16µM*,-12%,0%
CCN1CCN(c2cc(C)c3cc(NC(=S)N4CCN(c5ccc(F)cc5)CC4)ccc3n2)CC1,16%,7%,84,-7%,21µM*,?
COc1cc(S(=O)(=O)N2CCN(Cc3ccc4c(c3)OCO4)CC2)c(C)cc1C,-22%,-8%,-20,-2%,15µM*,?
CC(C)(C)OC(=O)N(CCc1ccccc1)Cc1cccc(OCc2cccc(NC(=O)c3ccccc3)c2)c1,1%,/,?,1%,23µM*,18µM*
CC(=O)OC1c2c(ccc3ccc(=O)oc23)OC(C)(C)C1OC(=O)CC(C)C (stereo not given),-6%,-7%,0,-4%,23µM*,18µM*
Cc1cc(C)cc(C(=O)N[C@@H](C)C(=O)N2CCC3(CC2)NCCc2[nH]cnc23)c1,17%,20%,-13,12%,-16%,18%
COc1ccc(-c2cc(NC=O)c3ncc(-c4ccc(C(C)=O)cc4)n3c2)cc1OC,16µM*,/,-70*,13µM*,16µM*,18µM*
CCCn1cc(CN2CCC(Cc3cccc(F)c3)(C(=O)OCC)CC2)c(C)n1,-3%,0%,10,3%,?,?
C[C@@]12C(=O)NCC(=O)N1[C@@H]1c3cc(Br)ccc3OC[C@@H]1[C@@H]2c1ccccc1,-21%,?,0,-7%,10%,-23%
CCCCCCSc1nsc(NC(=O)CCC)n1,0%,?,8,-7%,-4%,?
